test: GAPDH versus PEG-3 reporter suppression – cell-based, luminescence, counter-screen for PEG-3 promoter inhibitor project, SAR follow-up (AID 651551); details: HeLa PEG-Prom / GAPDH luciferase reporter, 6 or 24 h, run 2, 6 h; at 99 µM (top of the series)

| Structure (SMILES) | inhibition % (higher = more inhibition) [%] |
| --- | --- |
| Cc1cc(NC(=O)c2ccccc2)n(-c2nc3ccccc3[nH]2)n1 | 15.3 |
| O=C(Nc1nc(-c2ccccc2)cs1)c1nn(-c2ccccc2)c(=O)c2ccccc12 | 28.9 |
| CCn1cc(C(=O)NCc2ccco2)c(=O)c2cc(S(=O)(=O)N3CCCC3)ccc21 | 42.1 |
| Cc1cc(NC(=O)c2ccccc2C)n(-c2nc3ccccc3[nH]2)n1 | 26.1 |
| O=C(Nc1nccs1)c1nn(-c2ccccc2)c(=O)c2ccccc12 | 50.3 |
| CCCn1nc(C(=O)Nc2nc(-c3ccccn3)cs2)c2ccccc2c1=O | 64.7 |
| Cc1ccc(Cl)cc1Nc1nc(-c2sc(NC(=O)c3ccco3)nc2C)cs1 | 71 |
| COCCCNC(=O)c1ccc(Cn2c(=O)c3ccccc3n(Cc3ccccc3C#N)c2=O)cc1 | 21.9 |
| COc1ccc(-n2nc(C(=O)NCC(=O)Nc3cccc(OC)c3)c3ccccc3c2=O)cc1 | 28.5 |
| COc1ccccc1Nc1nc(-c2sc(NC(=O)c3ccco3)nc2C)cs1 | 72.7 |
| COc1ccc(-n2nc(C(=O)NCC(=O)Nc3ccc(OC)c(OC)c3)c3ccccc3c2=O)cc1 | 55.7 |
| COc1ccc(Cl)cc1Nc1nc(-c2sc(NC(=O)c3ccccc3)nc2C)cs1 | 33.6 |
| CCCn1nc(C(=O)Nc2nc3ccccc3s2)c2ccccc2c1=O | 12.5 |
| Cc1nc(NC(=O)c2ccccc2)sc1-c1csc(Nc2cccc(Cl)c2C)n1 | 35.5 |
| COc1ccc(-n2nc(C(=O)NCC(=O)Nc3cc(OC)c(OC)c(OC)c3)c3ccccc3c2=O)cc1OC | 26.1 |
| Cc1nc(NC(=O)c2ccccc2)sc1-c1csc(Nc2ccccc2)n1 | 74.5 |
| O=C(Nc1nc2ccccc2s1)c1nn(-c2ccccc2)c(=O)c2ccccc12 | 6.36 |
| Cc1cc(NC(=O)c2ccccc2)n(-c2nc3ccccc3n2C)n1 | 16.7 |
| Cc1cc(NC(=O)c2ccccc2C(F)(F)F)n(-c2nc3ccccc3[nH]2)n1 | 91.4 |
| Cc1nc(NC(=O)c2ccccc2)sc1-c1csc(Nc2ccccc2Cl)n1 | -2.1 |
| CCCn1nc(C(=O)Nc2nc(-c3ccncc3)cs2)c2ccccc2c1=O | 56.1 |
| CCn1nc(C(=O)Nc2nc(-c3ccccn3)cs2)c2ccccc2c1=O | 72.7 |
| Cc1cc(NC(=O)c2cccc(C)c2C)n(-c2nc3ccccc3[nH]2)n1 | 19.1 |

Reference: PubChem BioAssay AID651551 (Sanford-Burnham Center for Chemical Genomics, 2012)
